This is an account of results in PubChem BioAssay (Tox21).

Unmarked numbers belong to inactive results. Records with an inconclusive call do not appear. The source made the active and inactive calls. Unless noted, calls come from the whole dose curve; as a rule, active = well fitted curve in the direction sought with a large enough effect in the repeat runs; inconclusive = weak or mixed curves; inactive = no such curve, though single readings can be large; an effect the other way counts as inactive or inconclusive.

A short description of test [1]: qHTS assay to identify small molecule antagonists of the estrogen related receptor (ERR) signaling pathway from Tox21 library - cell viability counter screen (AID 1224834). Note: nearly all actives have a fitted effect of over 30% in size. Summed up:
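ERR cells, 2,000/well; 6 h settle at 37 C/5% CO2; pin-tool compound transfer in DMSO; 17.5 h at 37 C; CellTiter-Fluor, 30 min; fluorescence intensity.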

Test [2] deals with Luciferin 4-monooxygenase (Photinus pyralis) (UniProt P08659). As to the kind of experiment: qHTS assay to identify small molecule inhibitors of firefly luciferase (AID 1224835). Note: nearly all actives have a fitted effect of over 25% in size. Note: potency is the fitted concentration of half-maximal effect. The gist of the method: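 Inhibition of purified Photinus luciferase is measured by luminescence. Substrate levels (D-luciferin, ATP) sit at their KM values. Each compound is tested in a concentration series.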

Test [3] in a line: qHTS assay to identify small molecule agonists of the constitutive androstane receptor (CAR) signaling pathway - cell viability counter screen (AID 1224836). Note: nearly all actives have a fitted effect of over 45% in size. Summed up:
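Cell viability multiplexed with the CAR agonist screen: CellTiter-Fluor fluorescence after 23 hr at 37 C. HepG2-CYP2B6-hCAR cells got compounds at 15 concentrations with PK11195 at 0.75 uM final.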

Test [4] can be described thus: qHTS assay to identify small molecule antagonists of the constitutive androstane receptor (CAR) signaling pathway - cell viability counter screen (AID 1224837). Note: nearly all actives have a fitted effect of over 45% in size. Summed up: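 Viability was measured with CellTiter-Fluor in a HepG2 line carrying stably transfected hCAR and a CYP2B6-2.2kb construct. Cells were exposed for 23 hr at 37 C to 15 compound concentrations with 50 nM CITCO as agonist.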

In test [5] the target is Nuclear receptor subfamily 1 group I member 3 (Homo sapiens) (UniProt Q14994). The experiment in a line: qHTS assay to identify small molecule antagonists of the constitutive androstane receptor (CAR) signaling pathway (AID 1224838).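 Note: HepG2 cells stably expressing hCAR with CYP2B6 luciferase reporter stimulated by CITCO; nearly all actives have a fitted effect of over 40% in size.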 Summed up:
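Antagonist mode used CITCO at a final 50 nM to activate CAR in human hepatoma HepG2 cells carrying stable hCAR and a 2.2 kb CYP2B6 promoter-luciferase construct. Compounds were tested at 15 concentrations over 24 h, with luminescence as the end point.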

Test [6] has the same target. As to the kind of experiment: qHTS assay to identify small molecule agonists of the constitutive androstane receptor (CAR) signaling pathway (AID 1224839). Note: nearly all actives have a fitted effect of over 15% in size. Note: potency is the fitted concentration of half-maximal effect. Summed up: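 Luminescent ONE-Glo read-out after 24 hr, 37 C exposure of double-stable HepG2-CYP2B6-hCAR reporter cells to a 15-point compound series, in the presence of 0.75 uM PK11195 (final).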
Test [7] can be described thus: qHTS assay to identify small molecule antagonists of the estrogen related receptor signaling pathway with the pleiotropic PPARgamma coactivator (PGC) from Tox21 10K library - cell viability counter screen (AID 1224840; active = well fitted cell-killing curve with a large enough effect in the repeat runs, not every such curve was filed as active; note: nearly all actives have a fitted effect of over 40% in size). The gist of the method: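 Multiplexed viability counter screen in the PGC/ERR cell line: cells treated with DMSO-dissolved compounds for 17.5 hours at 37 C, then viability measured as CellTiter-Fluor fluorescence.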

Test [8] in a line: qHTS assay to identify small molecule antagonists of the estrogen related receptor signaling pathway with the pleiotropic PPARgamma coactivator (PGC) from Tox21 10K library (AID 1224841; call rule not given here; note: actives are mostly falling curves and most rising ones were filed inactive; nearly all actives have a fitted effect of over 50% in size). Summed up:
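Steps: plate 2,000 PGC/ERR cells per well; incubate 6 h at 37 C with 5% CO2; transfer compounds from DMSO stocks by pin tool; incubate 18 h at 37 C; add One-Glo; measure luminescence 30 min later.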

Test [9] in a line: qHTS assay to identify small molecule agonists of the estrogen related receptor signaling pathway with the pleiotropic PPARgamma coactivator (PGC) from Tox21 10K library (AID 1224842). Note: nearly all actives have a fitted effect of over 15% in size. Note: potency is the fitted concentration of half-maximal effect. The gist of the method:
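Luminescence from One-Glo (30 min, room temperature) measured after PGC/ERR cells had 18 h at 37 C with pinned compound (23 nL in DMSO). Cells had been seeded at 2,000 per well and pre-incubated 6 h.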

Test [10] has as its target Thyrotropin receptor (Homo sapiens) (UniProt P16473). The experiment in a line: qHTS assay to identify small molecule agonists of the thyroid stimulating hormone receptor (TSHR) signaling pathway (AID 1224843; calls by dose curve; note: nearly all actives have a fitted effect of over 45% in size). Summed up:
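A cell-based cAMP HTRF format was run in TSHR-transfected HEK293 cells, 800 per well. Treatment: 30 min, room temperature. Detection: 1 h with labelled cAMP and anti-cAMP cryptate. Concentration-response over 15 points, three replicates.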

Test [11] in a line: qHTS assay to identify small molecule agonists of the hypoxia (HIF-1) signaling pathway - cell viability counter screen (AID 1224844; calls by dose curve; note: nearly all actives have a fitted effect of over 50% in size). Summed up:
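Cytotoxicity was measured in parallel with the HRE-driven beta-lactamase readout: after 17 hrs of compound exposure at 37C, HRE-bla ME-180 cells received CellTiter-Glo and luminescence was recorded 30 min later.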

Test [12] in a line: qHTS assay to identify small molecule agonists of the hypoxia (HIF-1) signaling pathway (AID 1224846; active = well fitted activation curve with a large enough effect in the signal ratio in the repeat runs, not every such curve was filed as active; the % refers to the signal ratio). Summed up:
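Compounds from the Tox21 10K library, dissolved in DMSO, are tested for induction of a hypoxia response element–controlled beta-lactamase reporter in ME-180 cells. Exposure lasts 17 hrs at 37C after a 5 hr settling period, followed by CCF4-AM FRET substrate.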

The nature of test [13]: qHTS assay to identify small molecule agonists of H2AX - cell viability counter screen (AID 1224847; calls by dose curve;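 note: wild-type CHO-K1 cells; top concentration of the series differs between compounds; nearly all actives have a fitted effect of over 30% in size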). Summed up:
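Counter-screen for viability: CellTiter-Glo ATP luminescence read after 3 h compound treatment (15-point titration, 0.76% DMSO final) of CHO-K1 cells at 37C, with 30 min room-temperature reagent incubation.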

Test [14] is described as follows: qHTS assay to identify small molecule antagonists of the estrogen related receptor (ERR) signaling pathway from Tox21 library (AID 1224848). Note: nearly all actives have a fitted effect of over 50% in size. The gist of the method: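 ERR cell line, 2,000 cells/well. 6 h settle, then compound (DMSO) added; 18 h at 37 C; ONE-Glo luminescence after 30 min RT.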
Test [15] can be described thus: qHTS assay to identify small molecule agonists of the estrogen related receptor (ERR) signaling pathway from Tox21 library (AID 1224849; calls by dose curve; note: nearly all actives have a fitted effect of over 15% in size). The note with it: ERR reporter cell line, ONE-Glo luciferase, 18 h; at 92.4 µM (top of the series) unless noted. The gist of the method:
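Cells carrying the ERR reporter were plated and allowed to settle for 6 h, exposed to library compounds for 18 h at 37 C, then lysed with ONE-Glo and luminescence measured.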

Test [16] is described as follows: qHTS RealTime-Glo MT Cell Viability Assay in HepG2 cells - 24 hour (AID 1224867). Note: nearly all actives have a fitted effect of over 50% in size. The gist of the method:
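qHTS, HepG2, 600 cells/well, RealTime-Glo (NanoLuc + prosubstrate) added with cells; 5 h preincubation; DMSO compound addition; 37 C; luminescence at 0/8/16/24/32/40 h.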

A short description of test [17]: qHTS RealTime-Glo MT Cell Viability Assay in HEK293 cells - 32 hour (AID 1224868). Summed up: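 Assay medium contained NanoLuc luciferase plus cell-permeant prosubstrate, added with HEK293 cells at 600 cells/well. After 5 h at 37 C/5% CO2 compounds were added; plates stayed at 37 C for 40 h with serial luminescence reads.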
A short description of test [18]: A CellTox Green Cytotoxicity Assay to monitor cytotoxicity in HEK293 cells - 0 hour (AID 1224869). Note: nearly all actives have a fitted effect of over 50% in size. The gist of the method: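 Cells (HEK293, 600/well) and dye reagent are dispensed together. After 5 h at 37 C, 23 nL compound is pinned in. Plates stay at 37 C for 40 h with fluorescence read at 0h, 8h, 16h, 24h, 32h and 40h.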
Test [19] is described as follows: qHTS assay to identify small molecule agonists of H2AX (AID 1224845; active = well fitted activation curve with a large enough effect in the signal ratio in the repeat runs, not every such curve was filed as active; the % refers to the signal ratio). Summed up: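 Phospho-H2AX Ser139 measured by HTRF (ex 320 nm; em 665 and 620 nm) after 24 hr antibody incubation. Compounds, 15 concentrations, 0.76% DMSO, were applied to CHO-K1 cells for 3hr at 37C before lysis.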
% is set by controls: 0 for no effect and ±100 for the full control effect.

Nuclear receptor subfamily 1 group I member 3 (Homo sapiens), sequence (Q14994 whole entry, looked up): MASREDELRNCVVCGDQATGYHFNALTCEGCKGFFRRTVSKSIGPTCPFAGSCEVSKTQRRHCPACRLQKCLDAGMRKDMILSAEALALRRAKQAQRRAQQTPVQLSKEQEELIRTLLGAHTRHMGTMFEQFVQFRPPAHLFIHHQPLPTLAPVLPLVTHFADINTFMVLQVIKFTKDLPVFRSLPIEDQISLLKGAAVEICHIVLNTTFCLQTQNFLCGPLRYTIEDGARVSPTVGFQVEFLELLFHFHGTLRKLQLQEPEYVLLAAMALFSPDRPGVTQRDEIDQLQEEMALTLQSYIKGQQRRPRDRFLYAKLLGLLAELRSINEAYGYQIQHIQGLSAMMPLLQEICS
Luciferin 4-monooxygenase (Photinus pyralis), sequence (P08659 whole entry, looked up): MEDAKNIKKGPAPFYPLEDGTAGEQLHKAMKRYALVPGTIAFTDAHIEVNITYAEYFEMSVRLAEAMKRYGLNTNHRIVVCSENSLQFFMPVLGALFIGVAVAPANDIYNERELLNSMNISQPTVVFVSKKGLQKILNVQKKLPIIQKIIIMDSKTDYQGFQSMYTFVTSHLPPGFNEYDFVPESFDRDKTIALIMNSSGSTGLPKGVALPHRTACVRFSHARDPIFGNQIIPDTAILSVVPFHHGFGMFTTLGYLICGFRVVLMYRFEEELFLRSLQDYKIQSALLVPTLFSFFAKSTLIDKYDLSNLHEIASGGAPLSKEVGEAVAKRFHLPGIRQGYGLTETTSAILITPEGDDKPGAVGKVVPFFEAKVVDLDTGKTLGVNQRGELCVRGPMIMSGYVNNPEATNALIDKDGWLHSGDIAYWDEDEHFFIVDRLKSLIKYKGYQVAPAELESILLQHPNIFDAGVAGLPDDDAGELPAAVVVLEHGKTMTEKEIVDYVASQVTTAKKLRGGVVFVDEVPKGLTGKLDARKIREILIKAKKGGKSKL
Thyrotropin receptor (Homo sapiens), sequence (P16473 whole entry, looked up): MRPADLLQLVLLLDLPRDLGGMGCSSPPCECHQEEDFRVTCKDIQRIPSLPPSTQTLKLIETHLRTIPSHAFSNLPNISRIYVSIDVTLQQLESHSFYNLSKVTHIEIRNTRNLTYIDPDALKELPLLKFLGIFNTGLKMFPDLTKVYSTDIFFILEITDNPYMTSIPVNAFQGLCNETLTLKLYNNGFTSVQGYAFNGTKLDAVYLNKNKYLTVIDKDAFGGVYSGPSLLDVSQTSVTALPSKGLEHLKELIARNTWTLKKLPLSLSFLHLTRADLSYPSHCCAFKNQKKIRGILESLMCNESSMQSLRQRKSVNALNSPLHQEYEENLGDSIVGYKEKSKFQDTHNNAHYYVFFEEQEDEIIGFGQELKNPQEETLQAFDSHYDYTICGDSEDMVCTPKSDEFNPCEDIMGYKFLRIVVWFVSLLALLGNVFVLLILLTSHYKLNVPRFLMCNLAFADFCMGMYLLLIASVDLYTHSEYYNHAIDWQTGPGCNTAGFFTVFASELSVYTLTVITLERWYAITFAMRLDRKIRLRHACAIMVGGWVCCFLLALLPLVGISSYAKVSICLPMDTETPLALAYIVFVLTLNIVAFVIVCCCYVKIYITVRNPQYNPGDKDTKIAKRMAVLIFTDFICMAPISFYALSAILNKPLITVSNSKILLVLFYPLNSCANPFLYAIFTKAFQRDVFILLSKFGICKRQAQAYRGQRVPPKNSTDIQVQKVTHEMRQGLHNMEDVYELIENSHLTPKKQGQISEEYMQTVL

For the molecule `CN=C(N)NC(=O)Nc1c(C)cccc1C`, the Potency entry in test [1], in test [2], in test [3], in [4], in test [5] and in [6] was “inactive” throughout. Moreover, the Potency entry in test [7], in [8], in test [9], in test [10], in test [11] and in test [13] was “inactive” each time. Further, the Potency entry in [14], in [16], in test [17] and in test [18] was “inactive” throughout. Moreover, in test [12], the molecule was classed as inactive. For the same molecule, the activity change, positive = activation in test [15] is -0.434% [at 42.5 µM].
`C=Cc1ccc(OC(C)=O)cc1`: the Potency result in [1], in test [2], in test [3], in [4], in test [5] and in test [6] was “inactive” throughout. Further, the Potency entry in test [7], in test [8], in test [9], in test [10], in test [11] and in test [13] was “inactive” each time. For the same molecule, the Potency entry in test [14], in test [16], in test [17] and in [18] was “inactive” in each case. For the same molecule, in test [12], the result was inactive. Moreover, the activity change, positive = activation in test [15] is 12.7%.
Take `COc1cc(NS(=O)(=O)c2ccc(N)cc2)nc(C)n1`: the Potency entry in test [1], in test [2], in test [3], in test [4], in [5] and in test [6] was “inactive” throughout. Further, the Potency entry in test [7], in [8], in test [9], in test [10], in test [19] and in test [13] was “inactive” each time. Moreover, the Potency result in test [14], in test [16] and in test [18] was “inactive” in each case. For the same molecule, the molecule was classed as inactive in test [12]. Besides, in test [15], the activity change, positive = activation was 5.82% [at 42.5 µM].
Regarding `CC1C(C)(C)C2=C(C(=O)CCC2)C1(C)C` (stereo unspecified), the Potency entry in test [1], in [2], in test [3], in test [4], in test [5] and in test [6] was “inactive” throughout. In addition, the Potency entry in test [7], in test [8], in test [9], in test [10], in test [11] and in test [13] was “inactive” in each case. Further, the Potency result in [14], in test [16], in [17] and in test [18] was “inactive” throughout. Further, in test [12], the call was inactive. Moreover, the activity change, positive = activation in test [15] was -0.756%.
For `CC1CCc2nccnc21` (stereo unspecified), the Potency entry in test [1], in [2], in test [3], in test [4], in [5] and in [6] was “inactive” each time. In addition, the Potency entry in [7], in [8], in test [9], in test [11], in [19] and in test [13] was “inactive” in each case. For the same molecule, the Potency entry in [14], in test [16], in test [17] and in [18] was “inactive” each time. Also, the call in test [12] was inactive. Moreover, the activity change, positive = activation in test [15] was 3.13%.
Regarding `O=C(Oc1ccccc1)c1ccc2ccccc2c1O`, the Potency entry in test [1], in test [3], in [4], in test [5], in [7] and in [8] was “inactive” in each case. The Potency entry in [11], in test [19], in test [14], in test [16], in test [17] and in [18] was “inactive” in each case. The Potency in [2] is 2.52 µM (active); in test [6] it was 54.5 µM (active); in test [9], 9.69 µM (active). The call in [12] was inactive. Besides, the activity change, positive = activation in test [15] is 116% (active).
